Reference: PubChem BioAssay (NCI)
This is part of a sample that, as a whole, favours compounds with a hit. Of some 83,000 tested, about 20% had one in any assay.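 Cells were grown in 96-well plates and exposed to the test compound at a single concentration for 48 hours; results are reported as percent growth, with values below 10 considered active.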 A number with no mark means an inactive call. Active and inactive are the calls of the source.

What was measured:
Assay in all cases: NCI-60 one-dose screen, 48 h (100 = growth as untreated, 0 = no growth, -100 = all killed)
Settings in all cases: 10 µM unless noted
SK-MEL-2 melanoma = system: SK-MEL-2 melanoma
SN12C renal = system: SN12C renal
UO-31 renal = system: UO-31 renal
TK-10 renal = system: TK-10 renal
ACHN renal = system: ACHN renal
CAKI-1 renal = system: CAKI-1 renal
A498 renal = system: A498 renal
CCRF-CEM leukemia = system: CCRF-CEM leukemia
MOLT-4 leukemia = system: MOLT-4 leukemia
EKVX NSCLC = system: EKVX NSCLC

| Structure (SMILES) | growth (SK-MEL-2 melanoma) | growth (SN12C renal) | growth (UO-31 renal) | growth (TK-10 renal) | growth (ACHN renal) | growth (CAKI-1 renal) | growth (A498 renal) | growth (CCRF-CEM leukemia) | growth (MOLT-4 leukemia) | growth (EKVX NSCLC) |
| --- | --- | --- | --- | --- | --- | --- | --- | --- | --- | --- |
| CCCCCCCCCCCCC1CCCC(C)C1 (configuration not stated) | 94.9% | 106% | 87.9% | 94.2% | 95.5% | 88.2% | 98.5% |  |  |  |
| NS(=O)(=O)c1ccc(N2CC(c3nc4ccccc4[nH]3)CC2=O)cc1 (configuration not stated) | 102% | 97.3% | 76.6% | 128% | 91.9% | 97.3% | 110% | 98.3% | 96.3% |  |
| CC(C)Cn1cnc2c(NCn3nc(-c4cc(Cl)cc(Cl)c4Cl)n(/N=C/c4ccc(Cl)cc4)c3=S)nc3ccccc3c21 | 81.8% | 85% |  | 90.4% | 81.6% | 63.9% | 96.8% |  | 82.2% | 70.6% |
| O=C1/C(=C/c2ccccc2O)C(=S)SN1Cc1ccco1 | 81.4% | 93.8% | 84.4% | 98.8% | 106% | 119% | 95.2% | 70.7% | 99% |  |
| Cc1ccc2nc(-c3ccc(N(C)C)c(Br)c3)cn2c1 | 94.3% | 94.8% |  | 146% | 95.6% | 126% | 118% |  | 28.6% | 79.5% |
| CCOc1cc(CCNS(=O)(=O)c2ccc(C)cc2)c(C(C)=O)cc1OCC | 86.1% [100 µM] | 80.5% [100 µM] | -69.9% [100 µM] (active) | 84.6% [100 µM] | 75.5% [100 µM] | 36% [100 µM] | 62.1% [100 µM] |  | 9.64% [100 µM] (active) |  |
| CCCCNCCCN(CCCC)CCCNCCCC | 112% | 89% | 83.7% | 97.3% | 104% | 91.1% | 94.6% |  | 103% |  |
| O=c1ncc(-c2ccc(C(F)(F)F)cc2)c(NC2CCCCCC2)[nH]1 | 50.9% | 45.9% | 52.3% | 65.1% | 24.4% | 93% | 84.4% | 46.4% | 77.7% |  |
| COc1ccc(CCN2C(=O)CCC3=C2CCCC3=O)cc1OC | 122% | 101% | 81.8% | 114% | 100% | 109% | 103% |  | 103% |  |
| NC(=O)c1cc(Cl)ccc1NC(=O)c1ccccc1-c1ccccc1 | -12.2% (active) | 51.9% | 30.7% | 41.6% | 34.9% | 26.4% | 27.5% | 7.4% (active) | 13.3% |  |
| CC(NNC(=S)N1CCCCCC1)c1ccc2ccccc2n1 (configuration not stated) | 90.2% | 37.3% | 9.9% (active) | 41.9% | 16.7% | -9.22% (active) | 71.1% |  | 28.3% |  |
| CCCCCc1c(C)[nH]c(/C=C2\N=C(c3ccc[nH]3)C=C2Oc2ccc(Cl)cc2)c1C | -73.1% [100 µM] (active) | -7.03% [100 µM] (active) | -53% [100 µM] (active) | -6.56% [100 µM] (active) | -48% [100 µM] (active) | -22.7% [100 µM] (active) | -49% [100 µM] (active) |  | -23.6% [100 µM] (active) |  |
| CCCCCCCC[Si](OCC)(OCC)OCC | 102% | 106% | 81.1% | 90.8% | 98.2% | 54.9% | 105% |  | 95.7% |  |
| C/C(=C\CCc1ccsc1)CC/C=C(\C)CCCN1CCSCC1 | 89.3% | 78.9% | 59.9% | 108% | 94.7% | 87.5% | 23.5% | 73.7% | 81.2% |  |
| COC(=O)[C@H](CCCCNC(=O)OCc1ccccc1)NC(=O)[C@@H](NC(=O)Nc1cc(C(F)(F)F)cc(C(F)(F)F)c1)C(C)C | -77.3% [100 µM] (active) | -88.3% [100 µM] (active) | -88.6% [100 µM] (active) | -44% [100 µM] (active) | -99.4% [100 µM] (active) | -36.3% [100 µM] (active) | -5.02% [100 µM] (active) |  | -7.72% [100 µM] (active) |  |
| Cc1ccc(-c2c3c(N)c4c(nc3nc3c2c(C)nn3-c2ccccc2)CCC4)cc1 | 88.6% | 94.1% | 50.5% | 100% | 12% | 99.2% | 107% |  | 60.9% |  |
| CSc1nc(-c2ccc(O)cc2O)c2c(=O)[nH]c(Nc3ccc(S(=O)(=O)Nc4nc(C)cc(C)n4)cc3)nc2n1 | 81.2% | 107% | 112% | 123% | 93.3% | 1120% | 113% | 103% | 104% |  |
| Cn1c(N2N=C(c3ccc(Cl)cc3)CC2c2ccccc2)nc(-c2ccccc2)c(C#N)c1=O (configuration not stated) | 78.4% | 67.3% | 60.5% | 117% | 77.2% | 63.7% | 79.6% |  | 60.1% |  |
| COC(=O)[C@H](Cc1cnc[nH]1)NC(=O)[C@@H](NC(=O)Nc1cc(C(F)(F)F)cc(C(F)(F)F)c1)C(C)C | -93% [100 µM] (active) | -96.3% [100 µM] (active) | -21.7% [100 µM] (active) | -95% [100 µM] (active) | -58.3% [100 µM] (active) | 40.9% [100 µM] | -87.8% [100 µM] (active) |  | -45.5% [100 µM] (active) |  |
| O=C(N/N=C/c1cccc(O)c1O)c1ccccc1 | 54.5% | 21.3% | 4.38% (active) | 18.6% | 11.5% | -20.5% (active) | 81.1% |  | 9.39% (active) |  |
| COc1c(Br)cc(C(c2cc(Br)c(OC)c(Br)c2)c2ccccc2C(=O)O)cc1Br | 114% | 96% | 68.9% | 106% | 91.2% | 91.6% | 107% |  | 89.4% |  |
| FCc1ncc(-c2ccc(C(F)(F)F)cc2)c(NC2CCCCCC2)n1 | -40.8% [100 µM] (active) | -30.3% [100 µM] (active) | 11.1% [100 µM] | 38% [100 µM] | 8.81% [100 µM] (active) | 0.556% [100 µM] (active) | -19.4% [100 µM] (active) |  | -20.3% [100 µM] (active) |  |
| C/C(=C\CCc1ccoc1)CC/C=C(\C)CCCC1COC(=O)C1 (configuration not stated) | 100% | 94.8% | 78.8% | 114% | 97.5% | 94.4% | 91.3% | 93% | 92.2% |  |
| CCn1cnc(C[C@H](NC(=O)[C@H](CCCCNC(=O)Nc2cc(C(F)(F)F)cc(C(F)(F)F)c2)NC(=O)Nc2cc(C(F)(F)F)cc(C(F)(F)F)c2)C(=O)OC)c1 | -100% [100 µM] (active) | -6.45% [100 µM] (active) | 49.4% [100 µM] | -36.5% [100 µM] (active) | -40.4% [100 µM] (active) | 68.4% [100 µM] | -52.4% [100 µM] (active) |  | -33.8% [100 µM] (active) |  |
| CC(C)OP(=O)(OC(C)C)c1ncc(-c2ccc(C(F)(F)F)cc2)c(NC2CCCCCC2)n1 | -85.1% [33.3 µM] (active) | -72.9% [33.3 µM] (active) | -91.5% [33.3 µM] (active) | 1.08% [33.3 µM] (active) | -1.03% [33.3 µM] (active) | -29.4% [33.3 µM] (active) | -94% [33.3 µM] (active) |  | -46.2% [33.3 µM] (active) |  |
| Cc1ccc(C2=NNC(c3sc(Cl)nc3Cl)C2)cc1 (configuration not stated) | 89.3% | 40.8% | 78.3% | 133% | 112% | 96.6% | 97.2% | 18% | 8.29% (active) |  |
| Cc1ccc(-c2c3c(N)nc(-c4ccncc4)nc3nc3c2c(C)nn3-c2ccccc2)cc1 | -7.11% (active) | 26.8% | 93.4% | 12.3% | 53.2% | 72.5% | 82.7% |  | 65.3% |  |
| NS(=O)(=O)c1ccc(-n2nc(-c3ccc(Br)cc3)ccc2=O)cc1 | 66.6% [100 µM] | 70.9% [100 µM] | 89.2% [100 µM] | 22.2% [100 µM] | 70.8% [100 µM] | 75.1% [100 µM] | 40.6% [100 µM] |  | 92.6% [100 µM] |  |
| COc1ccc(OC)c2c1CCC1(C2)NC(=O)NC1=O (configuration not stated) | 118% | 97.3% | 82.3% | 114% | 103% | 91.3% | 104% |  | 104% |  |
| C=CCN(/C=C/CN(CC=C)CC=C)CC=C | 115% | 104% | 90.1% | 96.9% | 93.2% | 69.7% | 91.8% |  | 96.4% |  |
